# According to PubChem BioAssay (Tox21):
# Records with an inconclusive call do not appear. Active and inactive are the calls of the source. Calls follow the shape of the dose curve; as a rule, active = well fitted curve in the direction sought with a large enough effect in the repeat runs; inconclusive = weak or mixed curves; inactive = no such curve, though single readings can be large; an effect the other way counts as inactive or inconclusive.
# Biological target: Cytochrome P450 2C19 (Homo sapiens) (UniProt P33261)
# Assay: Cytochrome P450 Family 2 Subfamily C Member 19 (CYP2C19) small molecule antagonists: luciferase reporter qHTS assay (AID 1671197); also: nearly all actives have a fitted effect of over 65% in size; also: potency is read from the fitted curve at half-maximal effect
# Settings: P450-Glo CYP2C19 enzyme, luciferin luminescence, 1 h; series mostly up to 115 µM; activity change, negative = inhibition: at the top concentration
# In short: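 P450-Glo CYP2C19 system: enzyme-substrate mix with compound 10 min at room temperature, then NADPH regeneration solution, 1 h at 37C. Proluciferin-to-luciferin conversion detected by luminescence after 20 min with detection reagent; ketoconazole as positive control.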
# % is scaled to controls: 0 for no effect and ±100 for the full control effect.
# Chain of Cytochrome P450 2C19 (Homo sapiens) (P33261 whole entry, looked up): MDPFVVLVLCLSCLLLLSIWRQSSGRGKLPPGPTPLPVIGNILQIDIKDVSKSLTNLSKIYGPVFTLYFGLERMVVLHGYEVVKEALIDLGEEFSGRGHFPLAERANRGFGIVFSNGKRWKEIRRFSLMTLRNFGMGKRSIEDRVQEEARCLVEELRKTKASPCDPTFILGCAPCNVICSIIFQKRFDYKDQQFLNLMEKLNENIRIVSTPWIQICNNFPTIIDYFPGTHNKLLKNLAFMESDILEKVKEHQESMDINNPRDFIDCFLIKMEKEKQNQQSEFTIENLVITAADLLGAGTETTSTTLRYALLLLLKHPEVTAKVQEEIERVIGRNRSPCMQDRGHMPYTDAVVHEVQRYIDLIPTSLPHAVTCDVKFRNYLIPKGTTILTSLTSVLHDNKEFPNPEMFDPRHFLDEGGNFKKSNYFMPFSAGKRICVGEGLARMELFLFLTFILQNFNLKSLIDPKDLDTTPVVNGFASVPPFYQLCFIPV
Structure (SMILES),"activity change, negative = inhibition",Potency
CNC(C)=O,-2.9% (inactive),
COC(=O)c1ccc(C(=O)O)cc1,-9.68% (inactive),
CN(C)c1cc(NC(=O)CNC(C)(C)C)c(O)c2c1C[C@H]1C[C@H]3[C@H](N(C)C)C(=O)C(C(N)=O)=C(O)[C@@]3(O)C(=O)C1=C2O,,21.9 µM (active)
c1cc2ccc3ccc4ccc5cccc6c(c1)c2c3c4c56,-3.91% [at 4.07 µM] (inactive),
CCc1ncc(C)[nH]1,4.35% (inactive),
CCCCOCCCC,10% (inactive),
CCCCCCCCCCCCCC(=O)OCC,6.74% (inactive),
CCCCc1ccc(Cl)cc1,-8.81% (inactive),
CC(C)C(=O)Nc1cccc(C2CN3CCSC3=N2)c1 (configuration not stated),-1.48% [at 52.9 µM] (inactive),
CC(C)(C)OC(=O)c1ccccc1C(=O)O,-7.33% (inactive),
CCCCCCCCCCCCCCCC/C=C/C1CC(=O)OC1=O (configuration not stated),,27.4 µM (active)
Cc1ccc(O)c(C(=O)c2ccccc2)c1,,1.01 µM (active)
CC(C)(C)OC=O,-24.1% (inactive),
C=CCn1cc[n+](C)c1,14.1% (inactive),
CC(=O)OC/C=C(/C)CCC=C(C)C,0.0868% (inactive),
C=CCCCCCCCCOC(C)=O,9.3% (inactive),
Cc1ccc(N)nc1,22.2% (inactive),
O=C(O)/C=C(\CC(=O)O)C(=O)O,23.9% [at 52.9 µM] (inactive),
O=C1c2ccccc2C(=O)N1CO,4.61% (inactive),
Cc1nnc(C(=O)NC(C)(C)c2nc(C(=O)NCc3ccc(F)cc3)c(O)c(=O)n2C)o1,-17.7% [at 52.9 µM] (inactive),
C=C(C)C(=O)OCCOC1CC2CC1C1C=CCC21 (configuration not stated),,30.3 µM (active)
CCO/C=C1\N=C(c2ccccc2)OC1=O,,79.4 µM (active)
CCCCN(CCCC)CCCCCCN(CCCC)CCCC,11% (inactive),
CC12CCCC=C1C(=O)OC2=O (configuration not stated),-10.7% (inactive),
NC[C@H]1O[C@H](O[C@H]2[C@H](O)[C@@H](O[C@H]3O[C@H](CO)[C@@H](O)[C@H](N)[C@H]3O)[C@H](N)C[C@@H]2N)[C@H](N)[C@@H](O)[C@@H]1O,39.5% [at 23.6 µM] (inactive),
C=CCCCCCCCCCCCCCC,,18.6 µM (active)
CC(C)(C)c1ccc(N)cc1,13% (inactive),
CC(C)(O)CCCC1=CCC(C=O)CC1 (configuration not stated),,10.7 µM (active)
CC1(C)C(=O)C(C)(C)C1=O,18.6% (inactive),

# Biological target: Cytochrome P450 2C9 (Homo sapiens) (UniProt P11712)
# Assay: Cytochrome P450 Family 2 Subfamily C Member 9 (CYP2C9) small molecule antagonists: luciferase reporter qHTS assay (AID 1671198); also: nearly all actives have a fitted effect of over 50% in size; also: potency is read from the fitted curve at half-maximal effect
# Settings: P450-Glo CYP2C9 enzyme assay, luciferin luminescence; series mostly up to 115 µM; activity change, negative = inhibition: at the top concentration
# In short: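 P450-Glo proluciferin substrate with CYP2C9 enzyme; 10 min RT preincubation, then NADPH regeneration 1 h at 37C; luciferin detection reagent 20 min RT, luminescence in relative luminescence units.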
# Chain of Cytochrome P450 2C9 (Homo sapiens) (P11712 whole entry, looked up): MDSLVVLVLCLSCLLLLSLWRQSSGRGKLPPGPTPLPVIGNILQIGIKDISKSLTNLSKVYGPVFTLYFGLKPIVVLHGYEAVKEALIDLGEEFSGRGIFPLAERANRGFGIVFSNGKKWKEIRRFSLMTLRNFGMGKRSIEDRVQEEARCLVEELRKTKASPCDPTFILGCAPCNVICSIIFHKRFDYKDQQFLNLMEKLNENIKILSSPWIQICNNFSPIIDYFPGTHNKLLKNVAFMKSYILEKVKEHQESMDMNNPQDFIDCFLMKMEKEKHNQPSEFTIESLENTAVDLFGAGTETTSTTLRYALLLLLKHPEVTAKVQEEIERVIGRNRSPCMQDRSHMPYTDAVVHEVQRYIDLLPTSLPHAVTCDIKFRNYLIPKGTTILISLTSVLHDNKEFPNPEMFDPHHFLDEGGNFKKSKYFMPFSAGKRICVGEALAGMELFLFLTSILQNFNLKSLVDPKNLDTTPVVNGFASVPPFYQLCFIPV
Structure (SMILES),"activity change, negative = inhibition",Potency
CCCCS,1.27% (inactive),
CNC(C)=O,-13.7% (inactive),
c1cc2ccc3ccc4ccc5cccc6c(c1)c2c3c4c56,-14.6% [at 4.07 µM] (inactive),
CCc1ncc(C)[nH]1,-17.4% (inactive),
CCCCOCCCC,-5.89% (inactive),
CCCCCCCCCCCCCC(=O)OCC,-2.64% (inactive),
CCCCc1ccc(Cl)cc1,-18.2% (inactive),
Cc1ccc(O)c(C(=O)c2ccccc2)c1,,5.69 µM (active)
CC(C)(C)OC=O,-13.1% (inactive),
C=CCn1cc[n+](C)c1,4.23% (inactive),
CC(=O)OC/C=C(/C)CCC=C(C)C,-9.46% (inactive),
C=CCCCCCCCCOC(C)=O,-15% (inactive),
Cc1ccc(N)nc1,3.17% (inactive),
O=C(O)/C=C(\CC(=O)O)C(=O)O,-1.25% [at 53 µM] (inactive),
O=C1c2ccccc2C(=O)N1CO,17.1% (inactive),
COC(=O)c1ccc(NC(C)=O)cc1OC,1.23% [at 53 µM] (inactive),
Cc1nnc(C(=O)NC(C)(C)c2nc(C(=O)NCc3ccc(F)cc3)c(O)c(=O)n2C)o1,3.85% [at 53 µM] (inactive),
C=C(C)C(=O)OCCOC1CC2CC1C1C=CCC21 (configuration not stated),,42.9 µM (active)
Nc1cc(S(=O)(=O)O)ccc1O,-14.1% (inactive),
NC[C@H]1O[C@H](O[C@H]2[C@H](O)[C@@H](O[C@H]3O[C@H](CO)[C@@H](O)[C@H](N)[C@H]3O)[C@H](N)C[C@@H]2N)[C@H](N)[C@@H](O)[C@@H]1O,16.5% [at 23.6 µM] (inactive),
C=CCCCCCCCCCCCCCC,-3.74% [at 23.6 µM] (inactive),
CC(C)(O)CCCC1=CCC(C=O)CC1 (configuration not stated),,60.2 µM (active)
CC1(C)C(=O)C(C)(C)C1=O,-8.34% (inactive),

# Biological target: Cytochrome P450 1A2 (Homo sapiens) (UniProt P05177)
# Assay: Cytochrome P450 Family 1 Subfamily A Member 2 (CYP1A2) small molecule antagonists: luciferase reporter qHTS assay (AID 1671199); also: nearly all actives have a fitted effect of over 50% in size; also: potency is read from the fitted curve at half-maximal effect
# Settings: P450-Glo CYP1A2 enzyme, luciferin luminescence, 1 h; series mostly up to 115 µM; activity change, negative = inhibition: at the top concentration
# In short: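 Read-out is luminescence from luciferin detection reagent (20 min) proportional to CYP1A2 activity; compounds in DMSO preincubated 10 min with enzyme and proluciferin substrate, then NADPH regeneration solution, 1 h, room temperature.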
# Chain of Cytochrome P450 1A2 (Homo sapiens) (P05177 whole entry, looked up): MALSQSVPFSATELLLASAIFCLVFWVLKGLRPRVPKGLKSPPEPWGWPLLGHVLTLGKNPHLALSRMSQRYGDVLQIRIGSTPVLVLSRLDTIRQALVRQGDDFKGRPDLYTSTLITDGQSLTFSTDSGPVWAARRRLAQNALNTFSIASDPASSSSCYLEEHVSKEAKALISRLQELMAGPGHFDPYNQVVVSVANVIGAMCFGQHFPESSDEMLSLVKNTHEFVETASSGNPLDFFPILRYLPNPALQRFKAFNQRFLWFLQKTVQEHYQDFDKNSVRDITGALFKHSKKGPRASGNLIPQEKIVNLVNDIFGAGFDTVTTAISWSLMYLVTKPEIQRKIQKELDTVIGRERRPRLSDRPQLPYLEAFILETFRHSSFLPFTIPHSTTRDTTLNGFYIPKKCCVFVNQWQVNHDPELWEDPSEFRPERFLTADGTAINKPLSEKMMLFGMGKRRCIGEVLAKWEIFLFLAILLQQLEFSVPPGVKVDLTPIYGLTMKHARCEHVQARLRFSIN
Structure (SMILES),"activity change, negative = inhibition",Potency
COC(=O)c1ccc(C(=O)O)cc1,-14.3% (inactive),
c1cc2ccc3ccc4ccc5cccc6c(c1)c2c3c4c56,,0.2 µM (active)
CC(C)C(=O)Nc1cccc(C2CN3CCSC3=N2)c1 (configuration not stated),-9.77% [at 53 µM] (inactive),
CC(C)(C)OC(=O)c1ccccc1C(=O)O,-24.8% (inactive),
Cc1ccc(O)c(C(=O)c2ccccc2)c1,,1.43 µM (active)
CC(=O)OC/C=C(/C)CCC=C(C)C,-14% (inactive),
NNC(=O)CCCCC(=O)NN,,31.7 µM (active)
COC(=O)c1ccc(NC(C)=O)cc1OC,,11.5 µM (active)
Cc1nnc(C(=O)NC(C)(C)c2nc(C(=O)NCc3ccc(F)cc3)c(O)c(=O)n2C)o1,0.158% [at 53 µM] (inactive),
C=C(C)C(=O)OCCOC1CC2CC1C1C=CCC21 (configuration not stated),,42.9 µM (active)
CCO/C=C1\N=C(c2ccccc2)OC1=O,,35.5 µM (active)
CCCCN(CCCC)CCCCCCN(CCCC)CCCC,-30.6% (inactive),
Nc1cc(S(=O)(=O)O)ccc1O,-13.7% (inactive),
CC(=O)/C=C/C=C1/C2CCC(C2)C1(C)C (configuration not stated),,21.9 µM (active)
CC(C)(C)c1ccc(N)cc1,-10.6% (inactive),
CC(C)(O)CCCC1=CCC(C=O)CC1 (configuration not stated),,38 µM (active)
CC1(C)C(=O)C(C)(C)C1=O,-12.4% (inactive),

# Biological target: Voltage-gated inwardly rectifying potassium channel KCNH2 (Homo sapiens) (UniProt Q12809)
# Assay: Human Ether-a-go-go-Related Gene (hERG) channel small molecule antagonists: fluorescence cell-based qHTS assay (AID 1671200); also: nearly all actives have a fitted effect of over 50% in size
# Settings: hERG-U2OS cells, FluxOR thallium flux fluorescence; series mostly up to 76.8 µM; activity change, negative = inhibition: at the top concentration
# In short: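 Thallium flux as potassium surrogate: FluxOR II dye loaded 1 h at room temperature into hERG-expressing U2OS cells, then stimulus buffer added after 10 min. Kinetic 480 nm excitation/540 nm emission read, 2 min.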
# Chain of Voltage-gated inwardly rectifying potassium channel KCNH2 (Homo sapiens) (Q12809 whole entry, looked up): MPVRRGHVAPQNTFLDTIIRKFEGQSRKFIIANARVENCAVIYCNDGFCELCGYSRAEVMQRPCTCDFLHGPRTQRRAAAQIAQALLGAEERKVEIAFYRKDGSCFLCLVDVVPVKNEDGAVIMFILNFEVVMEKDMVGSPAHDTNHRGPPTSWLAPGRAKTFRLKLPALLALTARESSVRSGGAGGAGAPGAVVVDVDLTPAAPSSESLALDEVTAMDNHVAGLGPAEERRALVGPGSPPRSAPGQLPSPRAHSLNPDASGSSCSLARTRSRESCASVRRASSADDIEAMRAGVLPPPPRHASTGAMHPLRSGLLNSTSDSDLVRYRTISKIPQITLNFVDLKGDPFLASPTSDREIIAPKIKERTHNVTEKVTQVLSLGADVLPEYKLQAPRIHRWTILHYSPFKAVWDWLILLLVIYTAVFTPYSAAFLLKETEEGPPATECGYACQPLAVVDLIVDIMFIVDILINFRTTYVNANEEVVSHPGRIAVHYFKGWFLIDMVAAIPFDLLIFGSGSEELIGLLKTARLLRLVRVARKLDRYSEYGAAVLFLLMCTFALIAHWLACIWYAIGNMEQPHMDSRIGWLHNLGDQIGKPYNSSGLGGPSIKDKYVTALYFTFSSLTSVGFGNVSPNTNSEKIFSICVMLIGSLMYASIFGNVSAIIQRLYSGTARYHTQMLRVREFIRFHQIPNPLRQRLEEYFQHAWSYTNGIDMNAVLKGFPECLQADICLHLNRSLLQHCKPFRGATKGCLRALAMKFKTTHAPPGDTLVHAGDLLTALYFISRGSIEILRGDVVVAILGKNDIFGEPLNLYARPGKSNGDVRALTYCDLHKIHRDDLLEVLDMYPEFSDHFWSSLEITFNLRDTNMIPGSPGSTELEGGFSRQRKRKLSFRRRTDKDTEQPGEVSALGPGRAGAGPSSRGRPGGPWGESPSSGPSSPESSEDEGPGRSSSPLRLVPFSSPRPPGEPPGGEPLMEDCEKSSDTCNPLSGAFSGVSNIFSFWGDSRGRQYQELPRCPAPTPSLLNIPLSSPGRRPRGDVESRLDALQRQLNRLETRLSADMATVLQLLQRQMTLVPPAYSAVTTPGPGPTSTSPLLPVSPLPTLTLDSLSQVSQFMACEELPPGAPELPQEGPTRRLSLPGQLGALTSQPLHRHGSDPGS
row,Structure (SMILES),"activity change, negative = inhibition"
1,CCCCS,1.47% (inactive)
2,CNC(C)=O,0.114% (inactive)
3,CC1(C)S[C@@H]2[C@H](NC(=O)Cc3ccccc3)C(=O)N2[C@H]1C(=O)O (tested in a mixture with another compound),1.58% [at 35.3 µM] (inactive)
4,COC(=O)c1ccc(C(=O)O)cc1,-6.51% (inactive)
5,CN(C)c1cc(NC(=O)CNC(C)(C)C)c(O)c2c1C[C@H]1C[C@H]3[C@H](N(C)C)C(=O)C(C(N)=O)=C(O)[C@@]3(O)C(=O)C1=C2O,-1.28% [at 35.3 µM] (inactive)
6,CCc1ncc(C)[nH]1,17.9% (inactive)
7,CCCCOCCCC,10.2% (inactive)
8,C/C(=N\O)c1ccc(OCC(=O)N2CCCCC2)cc1,2.54% [at 35.3 µM] (inactive)
9,CCCCCCCCCCCCCC(=O)OCC,-8.82% (inactive)
10,CC(C)C(=O)Nc1cccc(C2CN3CCSC3=N2)c1 (configuration not stated),0.56% [at 35.3 µM] (inactive)
11,CC(C)(C)OC(=O)c1ccccc1C(=O)O,3.61% (inactive)
12,CCCCCCCCCCCCCCCC/C=C/C1CC(=O)OC1=O (configuration not stated),3.72% [at 35.3 µM] (inactive)
13,CC(C)(C)OC=O,1.89% (inactive)
14,C=CCn1cc[n+](C)c1,-0.506% (inactive)
15,C=CCCCCCCCCOC(C)=O,11.8% (inactive)
16,Cc1ccc(N)nc1,3.91% (inactive)
17,O=C(O)/C=C(\CC(=O)O)C(=O)O,1.52% [at 35.3 µM] (inactive)
18,NNC(=O)CCCCC(=O)NN,3.58% (inactive)
19,O=C1c2ccccc2C(=O)N1CO,-2.18% (inactive)
20,O=C(O)CCC(=O)Nc1ccc(S(=O)(=O)Nc2nccs2)cc1,4.43% [at 35.3 µM] (inactive)
21,CCO/C=C1\N=C(c2ccccc2)OC1=O,-4.06% (inactive)
22,NC(=O)CC[C@@H](N)C(=O)O,4.02% [at 35.3 µM] (inactive)
23,CCCCN(CCCC)CCCCCCN(CCCC)CCCC,-10.9% (inactive)
24,Nc1cc(S(=O)(=O)O)ccc1O,1.02% (inactive)
25,NC[C@H]1O[C@H](O[C@H]2[C@H](O)[C@@H](O[C@H]3O[C@H](CO)[C@@H](O)[C@H](N)[C@H]3O)[C@H](N)C[C@@H]2N)[C@H](N)[C@@H](O)[C@@H]1O,1.37% [at 15.8 µM] (inactive)
26,CC(=O)/C=C/C=C1/C2CCC(C2)C1(C)C (configuration not stated),1.29% [at 35.3 µM] (inactive)
27,C=CCCCCCCCCCCCCCC,4.07% [at 15.8 µM] (inactive)
28,CC(C)(C)c1ccc(N)cc1,0.418% (inactive)
